KCNQ2 block = blocks the rat KCNQ2 potassium channel; CHO-K1 KCNQ2, FluxOR thallium flux, 20 min; stronger effect = lower value; O88943; AID 2156; hit rate 1.1% among 310,000; B-score at 10 µM;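 active = fluorescence ratio B-score at most minus 3 library SDs, with starting brightness B-score within 2 library SDs, cut at about -5.5 in these data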
Target sequence (O88943 whole entry, looked up): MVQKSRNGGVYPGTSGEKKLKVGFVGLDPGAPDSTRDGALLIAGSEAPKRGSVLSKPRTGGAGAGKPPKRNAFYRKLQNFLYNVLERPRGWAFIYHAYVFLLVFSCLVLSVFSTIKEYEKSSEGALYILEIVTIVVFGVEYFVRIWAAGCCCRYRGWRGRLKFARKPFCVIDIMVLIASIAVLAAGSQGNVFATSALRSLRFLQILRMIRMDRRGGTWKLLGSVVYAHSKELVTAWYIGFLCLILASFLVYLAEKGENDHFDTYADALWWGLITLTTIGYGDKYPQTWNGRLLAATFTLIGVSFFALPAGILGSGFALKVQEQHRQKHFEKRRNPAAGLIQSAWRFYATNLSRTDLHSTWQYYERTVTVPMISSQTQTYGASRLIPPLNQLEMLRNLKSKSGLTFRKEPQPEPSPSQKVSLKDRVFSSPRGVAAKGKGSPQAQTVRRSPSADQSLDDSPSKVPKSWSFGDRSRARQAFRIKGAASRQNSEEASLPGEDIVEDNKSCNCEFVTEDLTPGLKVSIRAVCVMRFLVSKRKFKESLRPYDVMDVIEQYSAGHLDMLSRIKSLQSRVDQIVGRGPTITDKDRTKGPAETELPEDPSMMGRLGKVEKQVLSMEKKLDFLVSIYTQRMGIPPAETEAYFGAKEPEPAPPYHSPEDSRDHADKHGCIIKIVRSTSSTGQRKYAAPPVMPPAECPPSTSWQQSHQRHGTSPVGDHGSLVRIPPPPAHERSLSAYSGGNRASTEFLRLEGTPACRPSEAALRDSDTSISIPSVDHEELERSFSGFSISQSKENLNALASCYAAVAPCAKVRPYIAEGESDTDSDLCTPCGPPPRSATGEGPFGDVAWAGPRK
KCNQ2 enhance = enhances the rat KCNQ2 potassium channel; AID 2239; hit rate 0.54% among 310,000; O88943; B-score at 10 µM; CHO-K1 KCNQ2, FluxOR thallium flux fluorescence; stronger effect = higher value;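 active = fluorescence ratio B-score at least 3 SD of library B-scores, with initial fluorescence B-score within 3 of them, cut at about 5.3 in these data; same plate scores as AID 2156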;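 note: B-score of peak minus minimum over baseline fluorescence ratio after K+ and Tl+ stimulus; positive B-score means potentiation of KCNQ2 with more thallium influx and brighter signal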
Kir21 conf inh = confirmation of mouse Kir2.1 potassium channel inhibitors; hit rate 41% among 2,300; Tl flux remaining, % of negative control (stronger effect = lower value), % at 10 µM; Kir2.1-expressing cells, FluxOR thallium flux fluorescence; stronger effect = lower value; shares compounds with KCNQ2 enhance;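 active = Primary-screen hit whose thallium flux fell at least 3 control SD below untreated wells in both duplicates, with normal baseline fluorescence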
HEK293 ctr = alters thallium flux in parental HEK293 cells, Kir2.1 counter-screen. shares compounds with KCNQ2 enhance. FluxOR thallium flux fluorescence; 0% = unstimulated blank wells. FluxOR signal as % of negative control (100 = no effect), % at 10 µM. hit rate 19% among 2,300. AID 2105;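 active = dye signal at least 3 control SD above or below untreated wells in both duplicates, raw fluorescence within 3, either direction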;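 note: percent is based on the flux ratio of peak minus minimum fluorescence over baseline F0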
CHO-K1 ctr = alters thallium flux in parental CHO-K1 cells, KCNQ2 counter-screen | hit rate 43% among 1,200 | shares compounds with KCNQ2 enhance | FluxOR thallium flux fluorescence; zero = vehicle mean+3SD, 100% = vehicle-minus-blank window | AID 2282 | activity increase over 3SD of controls, % at 10 µM;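 active = signal rise of at least 3 SD above the untreated control mean, in both duplicate wells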;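 note: counter screen of KCNQ2 potentiator hits so any rise reflects channel-independent effects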
KCNQ1 pot spec = human KCNQ1 counter-target activity of KCNQ2 potentiators; shares compounds with KCNQ2 enhance; hit rate 28% among 1,200; CHO KCNQ1 stable, FluxOR thallium flux fluorescence; beyond 3SD, as % of vehicle-control signal; AID 2283; activation over 3SD threshold, % at 10 µM;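 active = fluorescence ratio rise of at least 3 SD of vehicle wells above their mean, in both replicate wells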
KCNQ2 pot conf = confirmation of rat KCNQ2 potassium channel potentiators. shares compounds with KCNQ2 enhance. AID 2287. potentiation, less the hit threshold, % at 10 µM. CHO-KCNQ2 cells, FluxOR thallium flux fluorescence. hit rate 68% among 1,200;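 active = fluorescence ratio rising 3 SD or more over the vehicle control mean in both replicates, plus primary screen hit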;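 note: peak minus minimum thallium fluorescence divided by baseline after K/Tl stimulus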
Kir21 spec = selectivity of KCNQ2 potentiators: effect on mouse Kir2.1; shares compounds with KCNQ2 enhance; AID 2345; HEK293 Kir2.1, FluxOR thallium flux fluorescence; hit rate 2% among 1,200; activity over 3SD threshold, % at 10 µM;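 active = fluorescence ratio rise of at least 3 SD above the vehicle-control mean, seen in both replicates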
KCNQ2 W236L pot = rat KCNQ2 W236L mutant potentiation by KCNQ2 potentiators | current increase over 3SD of negative controls (%), stronger effect = higher value, % at 25 µM | CHO KCNQ2-W236L, automated patch clamp current | hit rate 10% among 940 | shares compounds with KCNQ2 enhance;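 active = current increase at least 3 SD of the untreated controls above them in both duplicate recordings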
Of the large screens only hits and unclear results are named; the others gave an inactive call (follow-up assays come after a bar, where shown). Rows were chosen to be rich in hits. Some 1.6% of all compounds tested hit in one or more screens of this group.

CCc1ccc(CN2CCCC(C(=O)Nc3ccccc3-c3ccc(OC)cc3)C2)o1 (configuration not stated)	KCNQ2 block -6.14 | Kir21 conf inh inactive | HEK293 ctr inactive
CCN(C)Cc1c(C(=O)N2CCc3ccccc3C2)nc2ccc(Cl)cn12	none (no result: KCNQ2 enhance)
CS(=O)(=O)N1CCC(C(=O)c2cccc(Cl)c2)CC1	none
Cc1ccc(NCc2nnc(SCC(=O)NCCc3ccccc3)n2C)cc1	none
C[C@H](N)c1nnc(SCC(N)=O)o1	none (no result: KCNQ2 enhance)
COc1ccc(N2CCN(Cc3nc(N)nc(Nc4ccc(C)c(Cl)c4)n3)CC2)cc1	KCNQ2 enhance 11 | Kir21 conf inh inactive | HEK293 ctr inactive | CHO-K1 ctr 60 | KCNQ1 pot spec 7.2 | KCNQ2 pot conf 21 | Kir21 spec inactive | KCNQ2 W236L pot inactive
COc1ccc(CN2C(=O)CN=C2Nc2cc(C)ccc2C)cc1	KCNQ2 enhance 14.6 | Kir21 conf inh inactive | HEK293 ctr inactive | CHO-K1 ctr 0.6 | KCNQ1 pot spec 9.2 | KCNQ2 pot conf inactive | Kir21 spec inactive
CCCn1c(=O)c(C(=O)NCc2ccccc2Cl)c(O)c2ccccc21	none (no result: KCNQ2 enhance)
O=C(O)/C(CC(=O)c1ccc(Cl)cc1)=N/Nc1ccc([N+](=O)[O-])cc1[N+](=O)[O-]	KCNQ2 enhance 7.7 | Kir21 conf inh inactive | HEK293 ctr inactive | CHO-K1 ctr inactive | KCNQ1 pot spec inactive | KCNQ2 pot conf 32 | Kir21 spec inactive | KCNQ2 W236L pot inactive
COc1ccc(S(=O)(=O)Nc2ccc(S(=O)(=O)Nc3nc(C)cc(C)n3)cc2)cc1OC	none (no result: KCNQ2 enhance)
COC(=O)c1c(-c2ccccc2)c[nH]c1C	none
O=C(COC(=O)c1cc(-c2ccc(F)cc2)nc2ccccc12)NCC1CCCO1 (configuration not stated)	none
CCOC(=O)N1CCN(C(=O)CN(c2ccc(OC)cc2)S(C)(=O)=O)CC1	KCNQ2 enhance 27 | Kir21 conf inh inactive | HEK293 ctr inactive | CHO-K1 ctr 15 | KCNQ1 pot spec inactive | KCNQ2 pot conf inactive | Kir21 spec inactive
O=c1c2ccccc2nc(-c2ccccc2Cl)n1O	none (no result: KCNQ2 enhance)
CC[n+]1c(/C=C/Nc2ccccc2)sc2ccccc21	none
Cc1ccc(-c2nn(-c3ccccc3)cc2CSC(=N)N)cc1	none (no result: KCNQ2 enhance) | Kir21 conf inh inactive | HEK293 ctr inactive
CCn1c2ccccc2c2cc(NC(=O)CNCC3CCCO3)ccc21 (configuration not stated)	none | Kir21 conf inh 48% | HEK293 ctr inactive
CCSC1=C(C#N)C(c2ccc(C)o2)CC(=O)N1 (configuration not stated)	none (no result: KCNQ2 enhance)
COc1cc(C(=S)N2CCCCC2)ccc1OCC(=O)Nc1ccc(F)cc1	KCNQ2 enhance 6.02 | Kir21 conf inh inactive | HEK293 ctr inactive | CHO-K1 ctr 141.9 | KCNQ1 pot spec 26.7 | KCNQ2 pot conf 16.6 | Kir21 spec inactive | KCNQ2 W236L pot inactive
Cc1ccc(CN2CCN(Cc3ccco3)CC2)cc1	none
COc1ccc(CCNC(=S)Nc2cccc3ccccc23)cc1	none (no result: KCNQ2 enhance)
CCCCOCCCNC(=O)c1ccc2c(c1)OCO2	KCNQ2 enhance 6.52 | Kir21 conf inh inactive | HEK293 ctr inactive | CHO-K1 ctr 1.4 | KCNQ1 pot spec inactive | KCNQ2 pot conf inactive | Kir21 spec inactive
CCN(Cc1ccccc1)C(=O)CCS(=O)(=O)c1ccc2c(c1)n(C)c(=O)c(=O)n2C	none
Cc1nc2cc(NC(=O)c3cccc(S(C)(=O)=O)c3)ccc2o1	none (no result: KCNQ2 enhance)
CCN(CC)CCCNc1oc(-c2ccccc2[N+](=O)[O-])nc1C#N	none
O=c1c2cnn(-c3ccc(F)cc3)c2ncn1Cc1ccccc1	none
O=C(N/N=C/c1cccs1)c1[nH]ncc1Br	KCNQ2 enhance 11 | Kir21 conf inh inactive | HEK293 ctr inactive | CHO-K1 ctr 115 | KCNQ1 pot spec inactive | KCNQ2 pot conf 43 | Kir21 spec inactive | KCNQ2 W236L pot inactive
CCN(CC(=O)NC(=O)NC1CCCCC1)Cc1nc2ccccc2c(=O)[nH]1	KCNQ2 enhance 10 | Kir21 conf inh inactive | HEK293 ctr inactive | CHO-K1 ctr 63 | KCNQ1 pot spec 17 | KCNQ2 pot conf 34 | Kir21 spec inactive | KCNQ2 W236L pot inactive
O=C(Nc1ccnn1C1CCN(Cc2cccc(O)c2)CC1)C1CCCC1	none (no result: KCNQ2 enhance)
Cc1ccc2c(CN(C)Cc3ccc(Cl)cc3)cc(=O)oc2c1	none
[O-]/C(=C(\C(=S)Nc1ccc(SC(F)F)cc1)[n+]1cccc(CO)c1)c1ccc(Cl)s1	none (no result: KCNQ2 enhance)
Cc1ccc(NC(=O)C(C)OC(=O)Cc2c[nH]c3ccccc23)cc1 (configuration not stated)	none | Kir21 conf inh 52.5% | HEK293 ctr inactive
CCOC(=O)c1sc(NC(=O)c2ccncc2)c(C#N)c1C	none
CCOc1ccc2oc(C(=O)N(CC)CC(=O)Nc3c(F)cccc3F)c(C)c2c1	none (no result: KCNQ2 enhance)
CC(C)(C)Cc1nc2ccccc2n1CCc1ccccc1	none (no result: KCNQ2 enhance) | Kir21 conf inh 53% | HEK293 ctr inactive
CCn1c(C)c(C(C)=O)cc(C#N)c1=O	none
S=C(NCCc1ccc(Cl)cc1)NCc1ccccc1	none (no result: KCNQ2 enhance) | Kir21 conf inh inactive | HEK293 ctr inactive
NS(=O)(=O)c1cccc(NC(=O)CNC(=O)CC23CC4CC(CC(C4)C2)C3)c1	none
CCCCCCCC(=O)NNC(=O)Cc1ccccc1	none
Cc1ccc(Nc2nc(NCCO)c3ccccc3n2)cc1C	none (no result: KCNQ2 enhance) | Kir21 conf inh 28.0% | HEK293 ctr inactive
Cc1ccccc1C(=O)Nc1ccccc1N1CCCCC1	none (no result: KCNQ2 enhance)
O=C(/C=C/NCc1cccnc1)c1ccc(-c2ccccc2)cc1	none
COC(=O)c1cc([N+](=O)[O-])c(-n2cncn2)c([N+](=O)[O-])c1	none (no result: KCNQ2 enhance) | Kir21 conf inh 73.0% | HEK293 ctr inactive
COc1cccc(OC)c1C(=O)Nc1ccc(N2CCCC2)cc1	none | Kir21 conf inh inactive | HEK293 ctr inactive
Cc1cc(CNC(=O)c2cccc(OC3CCN(S(=O)(=O)N(C)C)CC3)c2)on1	none
